About 3,200 (25%) of roughly 13,000 compounds showed an effect of 50% or more. Some of the results follow.
These compounds were tested on P. falciparum stage V gametocytes. Conditions: 48 h, 5 µM; inhibitor.
Parameters: BacTiter-Glo ATP luminescence viability of purified stage V gametocytes in 384-well plates, per cent inhibition versus DMSO

Compound | % Inhibition [%]
Cc1cccc2nc(-c3ccc(-c4ccc(NC(=O)Nc5cccc(C#N)c5)cc4)s3)[nH]c12 [TCMDC-133189] | 17.89
CCCC1N=C(N)N=C(N)N1c1ccc(C)c(C)c1 (stereo not drawn) [TCMDC-131301] | 2.054
Cc1c(-c2cccc(Br)c2)[nH]c2nc(N)nc(N)c12 [TCMDC-137836] | -91.89
CC(C)N1CCC(N(Cc2ccc(-c3ccc(C(F)(F)F)cc3)cc2)C(=O)Cn2c(SCc3cccc(F)c3F)cc(=O)c3ccccc32)CC1 [TCMDC-141157] | 117.9
COc1ccccc1N1CCN(C(C(=O)NCc2ccc(C)cc2)c2ccc(C)cc2)CC1 (stereo not drawn) [TCMDC-135501] | -5.21
CC(C)COc1ccc(Cl)cc1Cc1ccc(-c2nc3ccc(C(F)(F)F)cc3[nH]2)o1 [TCMDC-136563] | 61.92
C=C(NC(=O)C1CCCCC1)C(=O)OC [TCMDC-131685] | 0.06563
CCN1CCN(c2cc(C)c3cc(NC(=O)c4ccc(OC)c([N+](=O)[O-])c4)ccc3n2)CC1 [TCMDC-123599] | 3.112
Clc1cc2c(Nc3ccc(Oc4ccccc4)cc3)ccnc2cc1-c1ccc(CNCCN2CCOCC2)o1 [TCMDC-138464] | 21.03
Cc1cc2nc(-c3ccc(C(=O)NCc4cccc(C(F)(F)F)c4)cc3)[nH]c2cc1C [TCMDC-140431] | -14.71
CCCNCc1ccc(-c2ccc(CN(CC3CCCO3)C(=O)C3CC(=O)c4ccccc43)cc2)nc1 (stereo not drawn) [TCMDC-141533] | 69.47
O=C(NCc1ccc(Cl)c(Cl)c1)c1cc(CNC2CCNCC2)ccc1O [TCMDC-140774] | 49.2
COc1cc2c(cc1OC)C(C(=O)Nc1cc(OC)c(OC)c(OC)c1)C(c1ccc(SC)cc1)N(C)C2=O (stereo not drawn) [TCMDC-125151] | 59.65
CO/C(=C/C=C/c1cc2cc(Cl)c(Cl)cc2[nH]1)C(=O)NC1CC(C)(C)N(C)C(C)(C)C1 [TCMDC-139097] | 81.55
Cc1[nH]c(C)c(-c2ccc(CCc3ccc(F)cc3F)cc2)c(=O)c1Br [TCMDC-135461] | 65.46
Cc1cccc2nc(-c3cccc(-c4cccc(C(=O)NCc5nccn5C)c4)c3)[nH]c12 [TCMDC-132355] | -47.29
O=C(/C=C/c1ccc(C(F)(F)F)cc1)NCCCCCN1CCN(C(=O)Nc2ccc(Cl)c(Cl)c2)CC1 [TCMDC-136094] | -8.361
CS(=O)(=O)Nc1cccc(-c2cnc3[nH]cc(-c4ccc(CCC(=O)O)cc4)c3c2)c1 [TCMDC-136222] | -32.54
CC[C@H](NC(=O)c1c(CN2CCC(N3CCCCC3)CC2)c(-c2ccccc2)nc2cc(O)ccc12)c1ccccc1 [TCMDC-140381] | 13.93
CC(C)c1ccc(NC(=O)NCCCC2CCCN(CCCCCNC(=O)/C=C/c3ccc(Cl)c(Cl)c3)C2)cc1 (stereo not drawn) [TCMDC-139515] | 38.89
CN1CCN(Cc2nc(-c3ccc4c(Nc5ccc(F)c(O)c5)ccnc4c3)cs2)CC1 [TCMDC-138439] | 95.29
O=C(NCc1ccccc1)Nc1ccc(-c2cccc(-c3nc4ccc(C(F)(F)F)cc4[nH]3)c2)cc1 [TCMDC-133160] | -18.34

Compound | % Inhibition [%]
Cc1cccc(-n2nc(C)c3c2NC(=O)CC3C(=O)c2ccc(Cl)s2)c1 (stereo not drawn) [TCMDC-124735] | 9.48
FC(F)(F)c1ccc2c(NCCc3ccccc3)ccnc2c1 [TCMDC-138552] | -21.17
O=c1cc(NCCCN(Cc2ccccc2)Cc2ccccc2)[nH]c2ccccc12 [TCMDC-139368] | -49.11
FC(F)(F)c1ccc2[nH]c(-c3ccc(-c4cccc(CNCc5cnn(-c6ccccc6)n5)c4)s3)nc2c1.O=C(O)C(F)(F)F [TCMDC-132968] | -47.17
CCN(CC)CCOc1ccc(N(Cc2ccc(C(C)(C)C)cc2)C(=O)c2ccc(Cc3ccccc3)cc2)cc1OC [TCMDC-140667] | 103.5
CCCN1CCN(CCCCNc2c3ccccc3nc3ccccc23)CC1 [TCMDC-137576] | 93
Cn1c(N)c(N=O)c(=O)[nH]c1=O [TCMDC-123469] | -4.943
O=C1OC(c2cc3ccccc3n2S(=O)(=O)c2ccccc2)(c2cc3ccccc3n2S(=O)(=O)c2ccccc2)c2ccccc21 [TCMDC-131245] | 29.52
CCN(CC)CCN(Cc1ccc(-c2ccc(C(F)(F)F)cc2)cc1)C(=O)Cn1c(CCc2cccc(F)c2F)nc(=O)c2ccc(F)cc21 [TCMDC-141095] | 68.69
Fc1ccc2ncc(Cl)c(CCN3CCC(NCc4cc5c(cn4)OCCO5)CC3)c2c1 [TCMDC-133446] | 74.26
COc1cc(NCC2(CNCc3cn(Cc4ccccc4)c4ccccc34)CCCCC2)nc2ccccc12.Cl [TCMDC-140539] | 107.8
CCCCN1CCN(CCCCNc2c3ccccc3nc3ccccc23)CC1 [TCMDC-137569] | 97.88
O=C(OCc1ccccc1)N1CCc2c([nH]c3ccccc23)C1CCC(F)(F)F (stereo not drawn) [TCMDC-134555] | -59.21
Cc1cccc2[nH]c(-c3ccc(-c4ccc(CN5CCN(CCO)CC5)cc4)s3)nc12 [TCMDC-133027] | 2.277
Cc1ccc(Nc2nccc(Nc3ccc4c(C)[nH]nc4c3)n2)cc1F [TCMDC-138542] | -63.2
COc1ccc2nccc([C@@H](O)CN3CCC(NCc4cc5cc(Cl)ccc5[nH]4)CC3)c2c1 [TCMDC-140697] | 66.18
CC(C)(C)C1CC(=O)CC2C(=O)N(c3ccc(Br)cc3)C(=O)C21 (stereo not drawn) [TCMDC-139130] | -4.164
CC(CNC1CCN(CCn2c(=O)ccc3ccc(F)cc32)CC1)c1ccccc1 (stereo not drawn) [TCMDC-135136] | 3.185
Cn1cncc1CCCN(Cc1ccc(-c2ccc(C(F)(F)F)cc2)cc1)C(=O)Cn1c(CCc2cccc(F)c2F)cc(=O)c2cccnc21 [TCMDC-141502] | -3.632
Cc1ccc(C)c(Cn2ccc3nc(N)nc(N)c32)c1 [TCMDC-137330] | 9.396
CCOC(=O)c1cnc2cc(N3CCCC3)c(Cl)cc2c1OCC [TCMDC-131990] | 37.97
COc1ccc(N2C(N)=NC(N)=NC2(C)C)cc1 [TCMDC-124269] | -3.695

Compound | % Inhibition [%]
CCn1ccc2c(N3CCCC3=O)cc(C(=O)N[C@@H](Cc3ccccc3)[C@H](O)CNCc3cccc(OC)c3)cc21 [TCMDC-134129] | 8.959
CCN(CC)CCN(Cc1ccc(-c2ccc(C(F)(F)F)cc2)cc1)C(=O)Cn1c(CCc2ccccc2F)nc(=O)c2ccccc21 [TCMDC-141012] | 52.86
Nc1ncc(-c2ccc(NC(=O)Nc3cc(C(F)(F)F)ccc3F)cc2)c(N)n1 [TCMDC-133420] | 7.471
COc1ccc2nccc([C@@H](O)CN3CCC(NC(=O)/C=C/c4ccc5ccccc5n4)CC3)c2c1 [TCMDC-141104] | 76.48
CC(C)CCNC(=O)C1Cc2c([nH]c3ccc(Br)cc23)C2(CCN(CCc3ccccc3)CC2)N1 (stereo not drawn) [TCMDC-141179] | 47.91
Cc1cc(N(C)C)nc(Nc2ccc(NC(=O)c3ccc(Br)o3)cc2)n1 [TCMDC-124972] | -1.025
NC(=O)CN1CC=C(c2c[nH]c3ccc(Br)cc23)CC1 [TCMDC-131969] | -24.55
O=S(=O)(c1ccc(NC(=S)NN=Cc2ccccn2)cc1)N1CCCCC1 [TCMDC-125787] | 60.8
CNS(=O)(=O)c1ccc(NC(=O)c2cc(-c3cccnc3)nc3ccc(Br)cc23)cc1 [TCMDC-125216] | -3.498
CC(=O)Nc1ccc(C(=O)Nc2cccc(-c3ccc(-c4nc5ccccc5[nH]4)cc3)c2)cn1 [TCMDC-136827] | 76.21
CCOc1cc(C(=O)NCc2cccc(C(F)(F)F)c2)ccc1-c1nc2ccc(Cl)cc2[nH]1 [TCMDC-140902] | 11.85
CC(C)C[C@@H](CNC[C@H](CC(C)C)NC(=O)OC(C)(C)C)NC(=O)OC(C)(C)C [TCMDC-132080] | -74.95
Oc1c(C=Nn2cnnc2)sc2ccccc12 [TCMDC-125759] | -2.761
Nc1nc(N)c2c(ccc3c2cnn3S(=O)(=O)N2CCCC2)n1 [TCMDC-137852] | -71.91
O=C(NCc1ccccc1F)c1ccc(N2CCC(NCc3cccc(-n4cccn4)c3)CC2)cc1 [TCMDC-124670] | 2.936
O=c1cc(NCCCNCc2sc(Br)c(Br)c2Br)[nH]c2ccccc12 [TCMDC-139647] | -5.668
CS(=O)(=O)c1ccc(CCNCc2ccc(-c3ccc(CN(C(=O)c4cccc(C#N)c4)C4CCN(Cc5ccccc5)CC4)cc3)nc2)cc1 [TCMDC-141518] | 63.72
Cc1cccc2[nH]c(-c3cccc(-c4ccc(NC(=O)c5cnn6cccnc56)cc4)c3)nc12 [TCMDC-136868] | -35.86
CC(O)C(C)(CO)NCc1ccc2c3c(cccc13)-c1ccccc1-2 (stereo not drawn) [TCMDC-138117] | 15.45
N#Cc1ccc2c(c1)CCN(CCC1CCC(NC(=O)c3ccc(-c4ccccn4)s3)CC1)CC2 (stereo not drawn) [TCMDC-139840] | -69.85
COc1cccc(OC(C)(C)c2nc(N[C@@H](C)c3ccccc3)c3cn[nH]c3n2)c1 [TCMDC-136619] | 13.05
CCc1ccc2c(c1O)CCN(C)C2Cc1ccccc1Cl (stereo not drawn) [TCMDC-137165] | 18.04

From PMC4552634, “A New Set of Chemical Starting Points with Plasmodium falciparum Transmission-Blocking Potential for Antimalarial Drug Discovery” (PLoS ONE, 2015)
